Only some compounds are listed: those with a hit (about 1.1% of all), similar ones and a draw of the others.
Candida biofilm: kills Candida albicans biofilms; inhibition, % at 6 µM; AID 834; C. albicans biofilm + clotrimazole, Alamar Blue; actives 0.14% (n = 85,000);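 active = inhibition above 20%; inactive = inhibition below 20%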;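 also: preformed 24 hr biofilms exposed to compound for 48 hr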
PLK1 PBD inh: blocks phosphopeptide binding to human Plk1 polo box domain; P53350; Plk1 PBD phosphopeptide binding, fluorescence polarization; inhibition, %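 (tested at about 20 µM)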; actives 0.13% (n = 97,000); AID 693; in the data active = inhibition above about 34%, passing the limit was not always enough
PLK1 inh: blocks human PLK1 kinase activity | P53350 | recombinant PLK1 kinase, TR-FRET peptide phosphorylation | inhibition, % at 10 µM | actives 0.53% (n = 97,000) | AID 619;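 active = inhibition of 50% or more in the single-concentration screen; inactive = inhibition below 50%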
CD11b adhes enh: increases human CD11b/CD18 adhesion to fibrinogen; activation, % at 10 µM; actives 0.07% (n = 93,000); K562 CD11b/CD18 adhesion to fibrinogen, ATPlite luminescence; P05107+P11215;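 active = 10 µM primary screen giving 50% or more activity, confirmed by 40% or more on retest at that dose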
Target sequence (P05107 whole entry, looked up, other chains not shown): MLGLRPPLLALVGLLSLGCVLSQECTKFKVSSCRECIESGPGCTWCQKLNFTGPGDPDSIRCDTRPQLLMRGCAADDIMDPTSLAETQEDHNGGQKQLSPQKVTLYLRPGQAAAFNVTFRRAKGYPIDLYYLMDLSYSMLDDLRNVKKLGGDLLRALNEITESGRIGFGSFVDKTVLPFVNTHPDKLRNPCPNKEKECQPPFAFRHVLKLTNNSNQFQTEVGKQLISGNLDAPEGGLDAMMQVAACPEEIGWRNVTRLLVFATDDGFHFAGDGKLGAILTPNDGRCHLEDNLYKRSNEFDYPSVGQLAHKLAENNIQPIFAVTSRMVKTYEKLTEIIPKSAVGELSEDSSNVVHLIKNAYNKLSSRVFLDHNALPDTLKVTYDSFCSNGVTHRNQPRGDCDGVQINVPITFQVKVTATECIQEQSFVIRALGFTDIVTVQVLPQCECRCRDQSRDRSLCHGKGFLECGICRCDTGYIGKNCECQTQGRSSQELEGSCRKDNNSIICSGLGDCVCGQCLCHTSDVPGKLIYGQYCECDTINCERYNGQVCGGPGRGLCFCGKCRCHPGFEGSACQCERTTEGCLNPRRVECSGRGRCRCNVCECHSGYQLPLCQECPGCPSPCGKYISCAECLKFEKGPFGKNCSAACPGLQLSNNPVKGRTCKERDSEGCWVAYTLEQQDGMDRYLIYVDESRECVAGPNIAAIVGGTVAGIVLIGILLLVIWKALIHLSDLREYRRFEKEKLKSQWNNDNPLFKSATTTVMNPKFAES
Mac1 fbg inh: inhibitors of human CD11b/CD18 binding to fibrinogen; AID 1497; P05107+P11215; inhibition, % at 10 µM; K562 CD11b/CD18 adhesion to fibrinogen, ATPlite luminescence; Mn2+ added to activate the integrin; actives 0.54% (n = 93,000);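 active = primary inhibition of 50% or more at 10 µM, then 40% or more on retest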
Of the large screens only hits and unclear results are named; the others gave an inactive call.

O=C(Cn1c2ccccc2c(=O)c2ccccc21)N/N=C/c1cc([N+](=O)[O-])ccc1N1CCCCCC1	CD11b adhes enh 107.4 (no result: Candida biofilm)
CC(C)CNC(=O)c1ccccc1NC(=O)c1ccc(CSc2ccccc2)cc1	none (no result: Candida biofilm, PLK1 PBD inh, PLK1 inh)
CCn1c(SCC(=O)N2CCCCC2C)nnc1-c1ccc(S(=O)(=O)N2CCN(C)CC2)cc1 (stereo not given)	none
COc1ccc(S(=O)(=O)Cc2ccc(C(=O)N3CCN(c4ccccn4)CC3)o2)cc1	PLK1 inh 66
CCn1cc(C(=O)NC(=S)Nc2cccc(O)c2)cn1	none (no result: Candida biofilm)
COc1ccc(NC(=O)C(C/C=C(/C)Cl)C(C)=O)cc1 (stereo not given)	Candida biofilm 21.1 (no result: CD11b adhes enh, Mac1 fbg inh)
CN(C)c1ccc([C@@H]2[C@@H]([N+](=O)[O-])[C@H]3C=Cc4ccccc4N3[C@H]2C(=O)c2ccc(Cl)cc2)cc1	none (no result: Candida biofilm, PLK1 PBD inh, PLK1 inh)
Cc1nc2ccc(NS(=O)(=O)c3ccc4c(c3)OCCO4)cc2s1	Mac1 fbg inh 102 (no result: Candida biofilm)
O=S(=O)(Nc1nc2ccccc2[nH]1)c1ccc(Cl)cc1	PLK1 inh 61
CCc1ccc(-c2cc(C(=O)Nn3cnnc3)c3ccccc3n2)cc1	Mac1 fbg inh 77.9
O=[N+]([O-])c1cc(S(=O)(=O)Nc2cccc(C(F)(F)F)c2)ccc1-n1nnc2ccccc21	Mac1 fbg inh 95 (no result: Candida biofilm)
COc1ccc(-n2c(SC)nnc2-c2c[nH]c3ccccc23)cc1	PLK1 inh 54.8
CC(=O)N(CN1C(=O)c2ccccc2C1=O)c1cccc(C)c1	none
CCOC(=O)C1CN(S(=O)(=O)c2ccc(OC)cc2)c2cc(S(=O)(=O)CC)ccc2O1 (stereo not given)	none (no result: Candida biofilm, CD11b adhes enh, Mac1 fbg inh)
Cc1cc(C)c2nc(SCC(=O)NCCC3=CCCCC3)cc(C)c2c1	none (no result: Candida biofilm, PLK1 PBD inh, PLK1 inh)
CCOC(=O)c1ccc(NC(=O)CCc2nc(-c3ccc(Cl)cc3)no2)cc1	none
NC(=O)[C@H](Cc1cc2ccccc2s1)NC(=O)[C@@H]1CC2(CC(c3cccc(NC(=O)[C@@H]4CCC(=O)N4)c3)=NO2)CN1C(=O)/C=C/c1c(F)cccc1Cl (stereo not given in full)	CD11b adhes enh 148 (no result: Candida biofilm)
O=S1(=O)CCN2C=Nc3sc4c(c3C2=N1)CCCC4	none (no result: CD11b adhes enh, Mac1 fbg inh)
CCOC(=O)/C=C1\SCC(=O)N1CC(=O)NC(C)c1ccc(F)cc1 (stereo not given)	none (no result: Candida biofilm, PLK1 PBD inh, PLK1 inh)
COc1ccc(S(=O)(=O)Cc2ccc(C(=O)NCc3ccccn3)o2)cc1	PLK1 inh 68
COc1ccccc1S(=O)(=O)Cc1ccc(C(=O)N2CCN(c3ccccn3)CC2)o1	none (no result: Candida biofilm, PLK1 PBD inh, PLK1 inh)
Cn1c(CSCc2ccccc2Cl)nnc1SCC(=O)Nc1nccs1	PLK1 inh 65
CCCC1CCc2c(sc(NC(=O)OCC)c2C#N)C1 (stereo not given)	none (no result: CD11b adhes enh, Mac1 fbg inh)
Cn1c(SCC(=O)c2ccc3c(c2)OCCO3)nnc1C1CC1	PLK1 inh 61 (no result: CD11b adhes enh, Mac1 fbg inh)
FC(F)(F)c1ccc(Oc2ccc3cc(Br)ccc3c2)nc1	none (no result: Candida biofilm, PLK1 PBD inh, PLK1 inh)
CS(=O)(=O)NCC(c1ccco1)N1CCN(c2ccc(F)cc2)CC1 (stereo not given)	none (no result: Candida biofilm, PLK1 PBD inh, PLK1 inh)
Cc1ccc(N(CC(=O)NC2CCCC2)C(=O)CCCC(=O)Nc2ccccn2)cc1C	PLK1 inh 57.5
Cc1ccc(-c2ccc(CCC(=O)O)n2CC(=O)O)cc1	none
O=C(O)c1cccc(S(=O)(=O)Nc2ccccc2Cl)c1	none
COc1ccc(-n2c(C)cc(C(=O)COC(=O)Cn3cnc4ccccc43)c2C)cc1	Mac1 fbg inh 97
CCCSc1n[nH]c(NC(C)=O)n1	PLK1 inh 69.3
COc1ccc(N2CCN(C(=O)C3CCCN(S(=O)(=O)c4cccc5cccnc45)C3)CC2)cc1 (stereo not given)	none
O=C(O)CCCCCn1c(O)c(C=C2N=c3ccccc3=N2)sc1=S	Mac1 fbg inh 69 (no result: Candida biofilm, PLK1 PBD inh, PLK1 inh)
COc1cccc(C(=O)/C=C/Nc2ccc(NC(C)=O)cc2)c1	none (no result: Candida biofilm, PLK1 PBD inh, PLK1 inh)
CC(C)n1c(-c2ccc(N(C)C)cc2)nc2ccccc21	none
Cn1c(=O)oc2cc(S(=O)(=O)N3CCCC(C(=O)N4CC=C(c5ccccc5)CC4)C3)ccc21 (stereo not given)	Mac1 fbg inh 60.9
CCCN1C=CC(=C2C(=O)c3ccccc3C2=O)C=C1	Mac1 fbg inh 95 (no result: PLK1 PBD inh, PLK1 inh)
COc1ccc2c(c1OC)C(=O)OC2CC(=O)c1ccc(O)cc1 (stereo not given)	none (no result: PLK1 PBD inh, PLK1 inh)
Cc1cccc(/C=C/C(=O)c2cc(Br)ccc(=O)c2O)c1	Mac1 fbg inh 85 (no result: Candida biofilm)
COc1ccc2c(Cl)c(C(=O)NCCCn3ccnc3)sc2c1Cl	none (no result: CD11b adhes enh, Mac1 fbg inh)
C=CCOc1cccc(C2C(C(=O)c3ccco3)=C(O)C(=O)N2CCN(CC)CC)c1 (stereo not given)	PLK1 inh 52 (no result: Candida biofilm)
Cc1ccc(S(=O)(=O)Nc2ccc3nc(C)sc3c2)cc1	none
CC(C)CC(=O)n1sc(NC(=O)c2ccccc2)nc1=O	Mac1 fbg inh 55 (no result: Candida biofilm)
